The structures appear in SMILES notation. Records with an inconclusive call do not appear. Activity calls are given as the source filed them. The call rests on the fitted dose curve; in most records, active means well fitted inhibition curve with a large enough effect; inconclusive means small, poorly fitted or top-dose-only effect; inactive means flat fitted curve, though single readings scatter.

This passage reports Potency and outcome results from PubChem BioAssay (NCATS).

Common to all, as to test: qHTS profiling for inhibitors of Plasmodium falciparum proliferation (AID 504749); further: nearly all actives have a fitted effect of over 60% in size
Holding throughout (settings): P. falciparum in erythrocytes, SYBR Green DNA, 72 h; series mostly up to 28.7 µM
For orientation: In qHTS, concentration-response curves come from the screen itself.

The subject of one test is CP335. The essentials:
(§1)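 Each compound contacts P. falciparum-infected red blood cells for 72 h at 37 C; lysis buffer (Tris, EDTA, saponin, Triton X, SYBR Green I) is added and fluorescence measured next morning; values normalized to controls.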

For another test, the system named is DFO2036. Put shortly: as §1
The subject of another test is DIV14. Put shortly:
as §1

A further test has as its system DIV17. Put shortly: as §1
In the next test the test system is DIV30. Put shortly: as §1
For a further test, the system named is Dd2. The essentials:
as §1

The subject of a further test is ECU. The essentials: as §1
A further test relates to FAB9. The essentials:
as §1

A further test concerns GB4. Put shortly: as §1
A further test concerns ICS. The essentials:
as §1

For the next test, the system named is JCK. The essentials: as §1
In the next test the test system is N140. Put shortly: as §1
Another test concerns P93_24. The essentials:
as §1

Another test deals with P94_40. The essentials:
as §1

A further test relates to PAD. The essentials: as §1
The next test has as its system PC15. The essentials: as §1
A further test concerns PC26. Put shortly: as §1
The subject of the next test is PC49. The essentials: as §1
Another test concerns SC27B. Put shortly:
as §1

The next test relates to HB3. Put shortly:
as §1
Potency means the concentration at half of the fitted maximal effect.

For the compound `COc1ccc(Cc2cnc(N)nc2N)cc1OC`, the Potency result in the test with CP335, in the test with DFO2036, in the test with DIV14, in the test with DIV17, in the test with Dd2 and with ICS was “inactive” each time. The Potency result with JCK, in the test with N140, with P93_24, in the test on P94_40, in the test on PAD and in the test with PC15 was “inactive” in each case. Further, the Potency result with PC26, in the test with PC49 and with SC27B was “inactive” each time. The result in the test with DIV30 was inactive. Besides, the Potency with ECU is 3.98 µM (active); in the test on FAB9, 7.94 µM (active); with GB4 it was 2.39 µM (active).

Turning to `O=C(O)CCCCC1CCSS1` (centres undefined), the Potency entry with CP335, in the test with DFO2036, in the test with DIV17, in the test on Dd2, with ECU and in the test on FAB9 was “inactive” throughout. The Potency entry with GB4, with HB3, with ICS, in the test with JCK, in the test with N140 and with P93_24 was “inactive” in each case. For the same compound, the Potency entry in the test on P94_40, with PAD, in the test with PC15, in the test on PC26, in the test with PC49 and in the test on SC27B was “inactive” in each case. In the test on DIV30, the compound was called inactive.

`COc1ccccc1Oc1c(NS(=O)(=O)c2ccc(C(C)(C)C)cc2)nc(-c2ncccn2)nc1OCCO`: the Potency result in the test on CP335, with DFO2036, with DIV14, in the test with DIV17, in the test on Dd2 and in the test on ECU was “inactive” in each case. Further, the Potency result in the test with FAB9, in the test on GB4, with HB3, in the test with JCK, with N140 and with P93_24 was “inactive” throughout. For the same compound, the Potency result in the test with P94_40, in the test on PAD, with PC15, with PC26, with PC49 and with SC27B was “inactive” each time. The outcome with DIV30 was inactive.

`CC[N+](C)(CC)CCOC(=O)C1c2ccccc2Oc2ccccc21`: the Potency entry with CP335, in the test on DFO2036, in the test with DIV17, with Dd2, in the test on ECU and in the test on FAB9 was “inactive” each time. Moreover, the Potency result with GB4, in the test with HB3, in the test on ICS, in the test on JCK, with N140 and in the test with P93_24 was “inactive” in each case. In addition, the Potency result in the test with P94_40, in the test with PAD, in the test with PC15, in the test on PC26, in the test with PC49 and in the test on SC27B was “inactive” in each case. For the same compound, the call in the test with DIV30 was inactive.

As to `CC(=O)SC[C@@H](Cc1ccccc1)C(=O)NCC(=O)OCc1ccccc1`, the Potency entry with CP335, with DFO2036, in the test on DIV14, in the test with DIV17, in the test with Dd2 and with ECU was “inactive” throughout. Besides, the Potency result in the test with FAB9, in the test on GB4, in the test on HB3, in the test on JCK, in the test on N140 and in the test with P93_24 was “inactive” throughout. For the same compound, the Potency result with P94_40, in the test on PAD, with PC15, in the test on PC26, in the test on PC49 and with SC27B was “inactive” throughout. In addition, in the test with DIV30, the compound was called inactive.

As to `O=C(Cn1ccnc1[N+](=O)[O-])NCCO`, the Potency entry in the test on CP335, in the test with DFO2036, with DIV14, with DIV17, in the test with Dd2 and with ECU was “inactive” throughout. The Potency entry with FAB9, with GB4, in the test with HB3, with ICS, in the test with JCK and in the test on N140 was “inactive” throughout. In addition, the Potency entry with P93_24, with P94_40, with PAD, with PC15, in the test with PC26 and with PC49 was “inactive” throughout. For the same compound, the Potency result in the test on SC27B is “inactive”. Besides, the compound was called inactive in the test with DIV30.

As to `CCN(CC)CCOC(=O)C(c1ccccc1)c1ccccc1`, the Potency entry in the test on CP335, with DFO2036, in the test with DIV14, in the test with DIV17, with ECU and with FAB9 was “inactive” throughout. Also, the Potency entry in the test on HB3, with JCK, in the test on N140, with P93_24, with P94_40 and in the test with PAD was “inactive” each time. Besides, the Potency result with PC15, in the test with PC26, with PC49 and with SC27B was “inactive” throughout. The compound was called inactive in the test on DIV30.

In the case of `Cc1cc(OI)c(C(C)C)cc1-c1cc(C(C)C)c(OI)cc1C`, the Potency result in the test with DFO2036, with FAB9 and with JCK was “inactive” each time. Further, the Potency is 10.7 µM (active) in the test with DIV14; 13.5 µM (active) in the test with DIV17; 10 µM (active) with Dd2; 13.5 µM (active) in the test with GB4; 12.6 µM (active) in the test with N140; 11.2 µM (active) in the test on P94_40. Moreover, in the test with PC15, the Potency is 11.2 µM (active).

Take `O=C1C(c2[nH]c3ccccc3c2O)=Nc2ccccc21`: the Potency entry in the test with CP335, in the test with DFO2036, in the test on Dd2, in the test with FAB9, with JCK and in the test with PC49 was “inactive” in each case.

In the case of `Nc1ncnc(Nc2ccccc2)n1`, the Potency entry in the test with DIV14, in the test with Dd2, in the test with ECU, in the test with FAB9, with GB4 and in the test on HB3 was “inactive” each time. Further, the Potency entry in the test with ICS, with JCK, with N140, with P93_24, in the test on P94_40 and in the test with PAD was “inactive” throughout. The Potency result in the test with PC15, in the test with PC26, with PC49 and with SC27B was “inactive” each time. Further, in the test with DIV30, the compound was called inactive.

Turning to `OC[C@@H](O)[C@@H](O)[C@H](O)[C@H](O)CO`, the Potency entry in the test with DFO2036, in the test with DIV14, in the test with DIV17, with Dd2, in the test with ECU and in the test on FAB9 was “inactive” each time. Moreover, the Potency result in the test on GB4, in the test on HB3, in the test with ICS, in the test on JCK, in the test on N140 and in the test with P93_24 was “inactive” in each case. In addition, the Potency result in the test on P94_40, in the test on PAD, in the test on PC15, with PC26, with PC49 and in the test on SC27B was “inactive” in each case. Moreover, the call in the test on DIV30 was inactive.

As for `CCCCCC(C)N` (centres undefined), the Potency entry in the test with DFO2036, in the test with DIV14, with FAB9, with GB4, in the test on JCK and in the test on PC15 was “inactive” in each case. The Potency entry with PC26, in the test on PC49 and in the test on SC27B was “inactive” throughout. Also, in the test on DIV30, the outcome was inactive. Also, the results for the Potency in the test on Dd2 and in the test with ICS were 11.2 µM (active) and 5.01 µM (active), respectively.

With `CN1CCCN=C1COC(=O)C(O)(c1ccccc1)C1CCCCC1` (centres undefined), the Potency entry in the test on CP335, in the test on DFO2036, in the test with DIV17, with Dd2, with ECU and with FAB9 was “inactive” in each case. In addition, the Potency entry in the test on HB3, in the test on ICS, in the test with JCK, in the test with N140, in the test on P93_24 and in the test with P94_40 was “inactive” in each case. For the same compound, the Potency entry with PAD, in the test on PC15, in the test with PC26, in the test with PC49 and with SC27B was “inactive” each time. Besides, the call with DIV30 was inactive.
